The source of these data is PubChem BioAssay (EPA / NIEHS).

Calls of active or inactive are those of the source. Rule for the calls: active = hit-call score of the fitted dose curve at least 0.9, where 1 is the maximum; inactive = score below 0.9.

As a reminder, the AC50 is the concentration giving half of the maximal activity seen.

Read-out in the first assay: Human Leukocyte Antigen - DR isotype (HLADR), HLA-DRA (gene 3122)
Nature of the assay: BSK_CASM3C_HLADR: BioMAP Diversity Plus: CASM3C Assay for Human Leukocyte Antigen - DR isotype (HLADR) Biomarker Activity (AID 2283043).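 Note: cell-surface HLA-DR protein level quantified by ELISA.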 The conditions noted are these: primary human coronary artery smooth muscle cells; actives raise or lower the signal.
In the case of `CCN(Cc1cccc(S(=O)(=O)O)c1)c1ccc(C(=C2C=CC(=[N+](CC)Cc3cccc(S(=O)(=O)O)c3)C=C2)c2ccccc2S(=O)(=O)[O-])cc1`, the result was inactive. On the same count and under the same terms, as for `CCCCOC(=O)CC(CC(=O)OCCCC)(OC(C)=O)C(=O)OCCCC`, the entry is “inactive”. Turning to `O=c1c(-c2ccc(O)cc2)coc2cc(O)cc(O)c12`, the AC50 is 27.6 µM (active). As for `CN(C)C(=O)C1(N2CCCCC2)CCN(CC[C@@]2(c3ccc(Cl)c(Cl)c3)CN(C(=O)c3ccccc3)CCO2)CC1`, the AC50 is 18.1 µM (active). For `CCCCOC(=O)c1ccc(O)cc1`, the result was inactive.

As to `O=C1CCC(C2CCCCC2)CC1`, the result was inactive. The same measure, in the same setting: the result for `CCO[Si](CCCNC(N)=O)(OCC)OCC` reads “inactive”.

For the molecule `CCCCCCCCCCCCO`, the AC50 was 31.5 µM (active). Take `C[C@]12CC[C@@H]3c4ccc(O)cc4CC[C@H]3[C@@H]1CCC2=O`: the result was inactive.

In the case of `CC/C(=C(/CC)c1ccc(O)cc1)c1ccc(O)cc1`, the outcome was inactive.

In the case of `CCCCCc1ccc(N)cc1`, the outcome was inactive. The same measure, in the same setting: the result for `CN1C(=O)CC[C@H]1c1cccnc1` reads “inactive”; that for `O=C(O)Cc1cc(I)c(Oc2ccc(O)c(I)c2)c(I)c1`, “inactive”. As for `CCCCCCCCCCCC[N+](C)(C)C`, the AC50 was 14 µM (active). On to `CCCCCCCCCC(=O)O`, for which the outcome was inactive. Regarding `Cc1cc(F)ccc1-c1cc(N2CC[C@@H](O)[C@H]2CO)ncc1N(C)C(=O)C(C)(C)c1cc(C(F)(F)F)cc(C(F)(F)F)c1`, the AC50 was 26.5 µM (active).

With `CC(C)(C)c1csc(-c2cc3cc(OCc4ccccc4CC(=O)O)ccc3o2)n1`, the AC50 is 29 µM (active). Regarding `CC(=O)N1CCN(c2ccc(OC[C@H]3CO[C@](Cn4ccnc4)(c4ccc(Cl)cc4Cl)O3)cc2)CC1`, the result was inactive. In the case of `CN(C)c1ccc(C(=C2C=CC(=[N+](C)C)C=C2)c2ccc(N(C)C)cc2)cc1`, the half-maximal activity concentration (AC50) is 7.11 µM (active). Regarding `O=C(Nc1ccc(Cl)cc1)Nc1ccc(Cl)c(Cl)c1`, the AC50 was 2.81 µM (active). `CCCCCCCCN(C)CCCCCCCC`: the result was inactive. On to `c1ccc2ccccc2c1`, for which the outcome was inactive. On the same count and under the same terms, as for `CCCCCCCCCCCO`, the entry is “inactive”; as for `CC[C@@H]1C[C@H](N(Cc2cc(C(F)(F)F)cc(C(F)(F)F)c2)C(C)=O)c2cc(C(F)(F)F)ccc2N1C(=O)OC(C)C`, “inactive”; as for `CCCCCCCC[Si](OCC)(OCC)OCC`, “inactive”.

With `O=C(OCCCCCCOC(=O)c1ccccc1)c1ccccc1`, the result was inactive. The same measure, in the same setting: the result for `COCC(C)OCC(C)OCC(C)O` (stereo not given) reads “inactive”; that for `Cc1oc2c(NC(=O)c3c(Cl)cccc3Cl)cccc2c1C(C)(C)O`, “inactive”; that for `Clc1cc(Cl)c2c(c1)N=C1CCCCCN1C2`, “inactive”. Turning to `O=C(O)Cn1c(=O)n(Cc2ccc(Br)cc2F)c(=O)c2ccc(Cl)cc21`, the outcome was inactive. On the same count and under the same terms, as for `Oc1ccccc1`, the entry is “inactive”. `OC12N=C(c3ccccc3)SC1Cc1cc(Cl)ccc12` (stereo not given): the result was inactive. Still for that read-out and setting: as for `Cc1ccc(C(C)C)cc1`, the entry is “inactive”; as for `Cc1cn([C@H]2C[C@H](N=[N+]=[N-])[C@@H](CO)O2)c(=O)[nH]c1=O`, “inactive”.

In the case of `NC(=O)c1nc(-c2cccc(-c3cc(F)ccc3OCC(F)(F)C(F)(F)F)c2)n[nH]1`, the concentration at half-maximal activity (AC50) is 28.7 µM (active). On to `CCCOC(=O)c1cc(O)c(O)c(O)c1`, for which the outcome was inactive. As to `O=CCCCC=O`, the AC50 was 30.2 µM (active).

Take `COc1cc(C(=O)NC2CCN(C)CC2)ccc1Nc1ncc2c(n1)N(C1CCCC1)CC(F)(F)C(=O)N2C`: the half-maximal activity concentration (AC50) was 9.13 µM (active).

Read-out in the next assay: Macrophage colony-stimulating factor (MCSF), CSF1 (gene 1435)
Nature of the assay: BSK_CASM3C_MCSF: BioMAP Diversity Plus: CASM3C Assay for Macrophage colony-stimulating factor (MCSF) Biomarker Activity (AID 2283044).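 Note: M-CSF protein amount quantified by ELISA after 24 h exposure.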 The conditions noted are these: primary human coronary artery smooth muscle cells; actives raise or lower the signal.
For the molecule `CCN(Cc1cccc(S(=O)(=O)O)c1)c1ccc(C(=C2C=CC(=[N+](CC)Cc3cccc(S(=O)(=O)O)c3)C=C2)c2ccccc2S(=O)(=O)[O-])cc1`, the outcome was inactive. Still for that read-out and setting: as for `CCCCOC(=O)CC(CC(=O)OCCCC)(OC(C)=O)C(=O)OCCCC`, the entry is “inactive”; as for `O=c1c(-c2ccc(O)cc2)coc2cc(O)cc(O)c12`, “inactive”. For the molecule `CN(C)C(=O)C1(N2CCCCC2)CCN(CC[C@@]2(c3ccc(Cl)c(Cl)c3)CN(C(=O)c3ccccc3)CCO2)CC1`, the concentration at half-maximal activity (AC50) is 31.3 µM (active). In the case of `CCCCOC(=O)c1ccc(O)cc1`, the outcome was inactive. For `O=C1CCC(C2CCCCC2)CC1`, the result was inactive. In the case of `CCO[Si](CCCNC(N)=O)(OCC)OCC`, the outcome was inactive.

For the molecule `CCCCCCCCCCCCO`, the half-maximal activity concentration (AC50) is 31.2 µM (active). Turning to `C[C@]12CC[C@@H]3c4ccc(O)cc4CC[C@H]3[C@@H]1CCC2=O`, the outcome was inactive. In the case of `CC/C(=C(/CC)c1ccc(O)cc1)c1ccc(O)cc1`, the result was inactive. Take `CCCCCc1ccc(N)cc1`: the outcome was inactive. Same read-out and setting: as for `CN1C(=O)CC[C@H]1c1cccnc1`, the entry is “inactive”; as for `O=C(O)Cc1cc(I)c(Oc2ccc(O)c(I)c2)c(I)c1`, “inactive”. As for `CCCCCCCCCCCC[N+](C)(C)C`, the half-maximal activity concentration (AC50) was 16.2 µM (active). For `CCCCCCCCCC(=O)O`, the result was inactive.

For the molecule `Cc1cc(F)ccc1-c1cc(N2CC[C@@H](O)[C@H]2CO)ncc1N(C)C(=O)C(C)(C)c1cc(C(F)(F)F)cc(C(F)(F)F)c1`, the AC50 was 26.1 µM (active). With `CC(C)(C)c1csc(-c2cc3cc(OCc4ccccc4CC(=O)O)ccc3o2)n1`, the AC50 was 28.2 µM (active). For `CN(C)c1ccc(C(=C2C=CC(=[N+](C)C)C=C2)c2ccc(N(C)C)cc2)cc1`, the AC50 was 6.36 µM (active). On the same count and under the same terms, the result for `O=C(Nc1ccc(Cl)cc1)Nc1ccc(Cl)c(Cl)c1` reads 12.3 µM (active). Regarding `CCCCCCCCN(C)CCCCCCCC`, the outcome was inactive.

`c1ccc2ccccc2c1`: the result was inactive. On the same count and under the same terms, as for `CCCCCCCCCCCO`, the entry is “inactive”; as for `CC[C@@H]1C[C@H](N(Cc2cc(C(F)(F)F)cc(C(F)(F)F)c2)C(C)=O)c2cc(C(F)(F)F)ccc2N1C(=O)OC(C)C`, “inactive”. Same read-out and setting: the result for `CCCCCCCC[Si](OCC)(OCC)OCC` reads “inactive”; that for `O=C(OCCCCCCOC(=O)c1ccccc1)c1ccccc1`, “inactive”; that for `COCC(C)OCC(C)OCC(C)O` (stereo not given), “inactive”. On the same count and under the same terms, as for `Cc1oc2c(NC(=O)c3c(Cl)cccc3Cl)cccc2c1C(C)(C)O`, the entry is “inactive”. On to `Clc1cc(Cl)c2c(c1)N=C1CCCCCN1C2`, for which the outcome was inactive. Turning to `O=C(O)Cn1c(=O)n(Cc2ccc(Br)cc2F)c(=O)c2ccc(Cl)cc21`, the outcome was inactive.

As to `Oc1ccccc1`, the result was inactive. Same read-out and setting: the result for `OC12N=C(c3ccccc3)SC1Cc1cc(Cl)ccc12` (stereo not given) reads “inactive”; that for `Cc1ccc(C(C)C)cc1`, “inactive”; that for `Cc1cn([C@H]2C[C@H](N=[N+]=[N-])[C@@H](CO)O2)c(=O)[nH]c1=O`, “inactive”. On the same count and under the same terms, the result for `NC(=O)c1nc(-c2cccc(-c3cc(F)ccc3OCC(F)(F)C(F)(F)F)c2)n[nH]1` reads “inactive”; that for `CCCOC(=O)c1cc(O)c(O)c(O)c1`, “inactive”. `O=CCCCC=O`: the outcome was inactive. `COc1cc(C(=O)NC2CCN(C)CC2)ccc1Nc1ncc2c(n1)N(C1CCCC1)CC(F)(F)C(=O)N2C`: the AC50 is 18.6 µM (active).
